Assay [1] can be described thus: Quantitative High-Throughput drug screen in 47 multiple myeloma cell lines against the NCATS MIPE library collection: VP6_DJ cell viability assay (AID 1919867). Note: nearly all actives have a fitted effect of over 40% in size. Note: potency is the fitted concentration of half-maximal effect. In a few lines: (§1)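 ATP-based luminescence (CellTiter-Glo, 5 min RT incubation) quantified surviving cells following two days' treatment with MIPE 4.0 agents at 37 °C, 5% CO2.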
A short description of assay [2]: Quantitative High-Throughput drug screen in 47 multiple myeloma cell lines against the NCATS MIPE library collection: OPM2_DSMZ cell viability assay (AID 1919872). Note: nearly all actives have a fitted effect of over 30% in size. Note: potency is the fitted concentration of half-maximal effect. A digest of the protocol: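 Relative luminescence from CellTiter-Glo served as the viability signal, referenced to DMSO-treated (100%) and cell-free medium (0%) controls. Treatment lasted 48 hours at 37C with 500 cells per well.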

The nature of assay [3]: Quantitative High-Throughput drug screen in 47 multiple myeloma cell lines against the NCATS MIPE library collection: PCM6_Riken cell viability assay (AID 1919870). Note: nearly all actives have a fitted effect of over 30% in size. Note: potency is the fitted concentration of half-maximal effect. A digest of the protocol:
as §1

Assay [4] in a line: Quantitative High-Throughput drug screen in 47 multiple myeloma cell lines against the NCATS MIPE library collection: RPMI8226_ATCC cell viability assay (AID 1919871). Note: nearly all actives have a fitted effect of over 30% in size. Note: potency is the fitted concentration of half-maximal effect. A digest of the protocol: as §1
Assay [5] in a line: Quantitative High-Throughput drug screen in 47 multiple myeloma cell lines against the NCATS MIPE library collection: KMS11_JCRBsus cell viability assay (AID 1919873). Note: nearly all actives have a fitted effect of over 50% in size. Note: potency is the fitted concentration of half-maximal effect. In a few lines: as §1
Assay [6] can be described thus: Quantitative High-Throughput drug screen in 47 multiple myeloma cell lines against the NCATS MIPE library collection: KMS28BM_JCRB cell viability assay (AID 1919874). Note: nearly all actives have a fitted effect of over 35% in size. Note: potency is the fitted concentration of half-maximal effect. A digest of the protocol: as §1
Assay [7] can be described thus: Quantitative High-Throughput drug screen in 47 multiple myeloma cell lines against the NCATS MIPE library collection: UTMC2_PLB cell viability assay (AID 1919868). Note: nearly all actives have a fitted effect of over 55% in size. Note: potency is the fitted concentration of half-maximal effect. Conditions: CellTiter-Glo ATP luminescence, 48 h; viability (% of DMSO control): at 45.8 µM (top of the series). In a few lines:
as §1
(Cellular ATP, detected with luciferase, serves as a proxy for viable cell number.)

Assay [8] in a line: Quantitative High-Throughput drug screen in 47 multiple myeloma cell lines against the NCATS MIPE library collection: PE2_PLB cell viability assay (AID 1919869). Note: nearly all actives have a fitted effect of over 35% in size. Note: potency is the fitted concentration of half-maximal effect. In a few lines:
as §1

Assay [9] has as its target Cytochrome P450 3A4 (Homo sapiens) (UniProt P08684). In words: qHTS for inhibitors of CYP3A4 against the NCATS DSHEA and TCM libraries (AID 1919971).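 Note: inhibition lowers luminescence from luciferin made by CYP3A4.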 In a few lines:
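Substances were tested against enzyme with a pro-luciferin substrate; minus-enzyme wells served as background. After NADPH-initiated oxidation (30-45 min, RT), light was generated with P450-Glo reagent.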
In general terms: Quantitative high-throughput screening tests each substance at several concentrations.

The results in this text go back to PubChem BioAssay (NCATS).

Results filed as inconclusive are left out. Activity calls are given as the source filed them. Calls come from the whole dose curve; as a rule, active = well fitted curve in the direction sought with a large enough effect; inconclusive = small, poorly fitted or top-dose-only effect, or another doubt; inactive = no such curve, though single readings can be large; an effect the other way counts as inactive or inconclusive.

Chain of Cytochrome P450 3A4 (Homo sapiens) (P08684 whole entry, looked up): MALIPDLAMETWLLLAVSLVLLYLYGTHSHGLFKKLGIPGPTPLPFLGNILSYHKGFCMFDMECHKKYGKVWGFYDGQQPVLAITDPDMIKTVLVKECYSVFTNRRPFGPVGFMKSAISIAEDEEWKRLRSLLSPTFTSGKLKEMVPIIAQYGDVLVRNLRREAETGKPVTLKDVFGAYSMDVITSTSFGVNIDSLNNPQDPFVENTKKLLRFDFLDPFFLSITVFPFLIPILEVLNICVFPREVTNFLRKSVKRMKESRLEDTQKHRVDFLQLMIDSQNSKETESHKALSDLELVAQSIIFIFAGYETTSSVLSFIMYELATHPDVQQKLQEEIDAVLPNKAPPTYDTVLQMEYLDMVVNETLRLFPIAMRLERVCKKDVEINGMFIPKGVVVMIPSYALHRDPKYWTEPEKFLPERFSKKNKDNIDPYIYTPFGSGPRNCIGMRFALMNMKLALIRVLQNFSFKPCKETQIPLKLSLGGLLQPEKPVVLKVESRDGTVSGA

Regarding `N#CC(c1ccc(Cl)cc1)c1c(Cl)cc(-n2ncc(=O)[nH]c2=O)cc1Cl` (stereo not given), the Potency in [1] was 20.9 µM (active). The Potency entry in assay [2] was “inactive”.

For the compound `O=C(Nc1ncc(SCCN2CCCC2)s1)[C@]1(c2ccc(S(=O)(=O)C3CC3)cc2)C[C@@H]1C1CCCCC1`, the Potency was 9.35 µM (active) in assay [1]; 8.33 µM (active) in assay [3]; 23.5 µM (active) in [4]; 7.43 µM (active) in assay [5]; 8.33 µM (active) in [6].

On to `COc1ccc(Cn2ccc3ccc(C(=O)NO)cc32)cc1`, for which, in assay [1], the Potency was 9.35 µM (active). The Potency result in assay [4], in [2] and in assay [6] was “inactive” in each case.

On to `Cc1ccc(S(=O)(=O)Nc2nc3ccccc3nc2Nc2ccc3nsnc3c2)cc1`, for which the values for the Potency in assay [1] and in [5] were 0.645 µM (active) and 11.5 µM (active), respectively.

For `O=C(O)Cc1cccc(OCCCN(Cc2cccc(C(F)(F)F)c2Cl)CC(c2ccccc2)c2ccccc2)c1`, the Potency in assay [1] is 16.6 µM (active); in [4], 23.5 µM (active). In assay [2], the Potency result is “inactive”.

Consider `C[C@@H](NC(=O)c1ncnc(N)c1Cl)c1ncc(C(=O)Nc2cc(C(F)(F)F)c(Cl)cn2)s1`, for which the Potency in assay [1] was 20.9 µM (active); in [4], 13.2 µM (active); in [2], 9.35 µM (active).

Take `OC(c1cc(C(F)(F)F)nc2c(C(F)(F)F)cccc12)C1CCCCN1` (stereo not given): the Potency in [1] is 14.8 µM (active); in [2], 23.5 µM (active); in assay [5], 11.8 µM (active).

For `Cc1cc(OCCCS(C)(=O)=O)cc(C)c1-c1cccc(COc2ccc3c(c2)OC[C@H]3CC(=O)O)c1`, the Potency is 2.35 µM (active) in assay [1], 18.7 µM (active) in [4], 18.7 µM (active) in assay [5] and 20.9 µM (active) in assay [6].

`CCCCn1c(=O)n(Cc2ccccc2F)c(=O)c2[nH]c(Cc3ccc(NC(C)=O)cc3)nc21`: the Potency entry in assay [1], in [4], in assay [2] and in assay [6] was “inactive” in each case.

As to `O=C(CO)N1CCC(c2[nH]nc(-c3ccc(Cl)cc3)c2-c2ccncn2)CC1`, in assay [1], the Potency is 1.05 µM (active). The Potency entry in assay [4] and in assay [2] was “inactive” in each case.

Take `CC[C@@H]([C@H](C)O)n1ncn(-c2ccc(N3CCN(c4ccc(OCC5CO[C@@](Cn6cncn6)(c6ccc(F)cc6F)C5)cc4)CC3)cc2)c1=O` (stereo not given in full): the Potency is 23.5 µM (active) in [1] and 11.8 µM (active) in assay [5].

For the compound `CCOC(=O)[C@@H](N)CCC(=O)N[C@@H](CSCc1ccccc1)C(=O)N[C@@H](C(=O)OCC)c1ccccc1`, the Potency in assay [7] was 23.5 µM (active); in [8], 20.9 µM (active). Further, the Potency entry in assay [4], in assay [5] and in assay [6] was “inactive” throughout.

For `CC[C@H](C)C(=O)O[C@H]1C[C@H](O)C=C2C=C[C@H](C)[C@H](CC[C@@H](O)C[C@@H](O)CC(=O)O)[C@H]21`, the Potency result in assay [7], in assay [8], in [3], in [4] and in assay [2] was “inactive” each time.

Consider `CN1N=C(N)c2cn([C@@H]3O[C@H](COP(=O)(O)O)[C@@H](O)[C@@H]3O)c3ncnc1c23`, for which the Potency in assay [7] is 0.0235 µM (active); in [8], 0.059 µM (active); in assay [4], 0.105 µM (active); in assay [6], 23.5 µM (active).

With `CN[C@@H]1CN(c2ccc3c(=O)c(C(=O)O)cn(-c4nccs4)c3n2)C[C@@H]1OC`, the Potency is 1.29 µM (active) in assay [7], 3.23 µM (active) in assay [3] and 12.9 µM (active) in assay [4].

As to `Cc1cc2nc3c(=O)[nH]c(=O)nc-3n(CC(O)C(O)C(O)CO)c2cc1C` (stereo not given), the Potency entry in assay [7], in assay [8], in assay [2] and in assay [5] was “inactive” in each case. Moreover, in assay [9], the call was inactive.

Regarding `CN1CCN(c2ncc(-c3cc(Cl)cc(Cl)c3Cl)c(N)n2)CC1`, the Potency result in assay [7], in assay [4] and in assay [5] was “inactive” throughout.

On to `O=C(c1ccc(C(=O)N2CCC(N3CCCC3)CC2)c(Nc2ccccc2)c1)N1CCC(N2CCCC2)CC1`, for which the Potency entry in [7], in assay [8], in assay [4] and in assay [5] was “inactive” throughout.

On to `Cc1ccc2c(c1)C(=O)[C@]1(O)CCN(c3ccccc3)C1=N2`, for which the Potency in assay [7] was 4.69 µM (active). In addition, the Potency entry in assay [8] and in [2] was “inactive” in each case.

Consider `CNC(=O)[C@H](CC1=CN=C2C=CCC=C12)NC(=O)[C@@H](CC(=O)NO)CC(C)C`, for which the Potency in assay [7] is 18.7 µM (active); in assay [6], 5.9 µM (active). Also, the Potency entry in assay [4] and in assay [2] was “inactive” throughout.

As for `Nc1ccn([C@@H]2O[C@H](CO)[C@@H](O)[C@H]2O)c(=O)n1`, the Potency in [7] is 0.001 µM (active). In addition, the Potency entry in [8], in assay [4], in assay [2], in [5] and in assay [6] was “inactive” each time.

For the compound `C=CC[N+]1([C@H]2C[C@H]3[C@@H]4CC[C@H]5C[C@H](O)[C@@H](N6CCOCC6)C[C@]5(C)[C@@H]4CC[C@]3(C)[C@H]2OC(C)=O)CCCC1`, the Potency result in assay [7], in assay [8], in [3], in [2], in [5] and in assay [6] was “inactive” in each case.

As for `N#Cc1c(N(CC(=O)O)CC(=O)O)sc(C(=O)O)c1CC(=O)O`, the Potency in [7] was 23.5 µM (active); in [8] it was 14.8 µM (active). Further, the Potency entry in assay [4], in [2] and in assay [6] was “inactive” each time.

On to `CCCCC[C@H](O)C=C[C@H]1[C@H](O)CC(=O)[C@H]1CC=CCCCC(=O)O`, for which the Potency result in assay [7] and in assay [2] was “inactive” in each case. For the same compound, the Potency in assay [8] was 23.5 µM (active).

As to `COc1ccc(CCN(C)CCCOc2ccc(S(=O)(=O)c3[nH]c4ccccc4c3C(C)C)cc2)cc1OC`, the Potency entry in assay [7] and in assay [2] was “inactive” in each case. Also, the Potency is 18.7 µM (active) in [8], 18.7 µM (active) in assay [4] and 13.2 µM (active) in assay [6].

`Cn1cnc(-c2cc3nccc(Oc4ccc(NC(=S)NC(=O)Cc5ccccc5)cc4F)c3s2)c1`: the Potency in [7] is 0.132 µM (active); in assay [5], 20.9 µM (active).

In the case of `CCC(=O)N1CCN(c2ccc(-n3c(=O)ccc4cnc5ccc(-c6cnc7ccccc7c6)cc5c43)cc2C(F)(F)F)CC1`, the Potency was 0.0469 µM (active) in assay [7] and 0.0264 µM (active) in [2].
